Only some compounds are listed: those with a hit (about 18% of all), similar ones and a draw of the others.
TGFb inhibitor: blocks TGF-b signaling; AID 588855; Potency, µM (series often up to 46.1 µM), inactives show top-dose activity, negative = inhibition, actives largely listed as inhibitors; 410,000 tested, 1.2% active; HepG2 CAGA-GFP TGF-b/SMAD3 reporter, GFP fluorescence, 18 h; TGF-beta stimulated, 500 pg/mL final; also: potency is read from the fitted curve at half-maximal effect; % is scaled to controls: 0 for no effect and ±100 for the full control effect; nearly all actives have a fitted effect of over 65% in size
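GFP signal (ex488/em500-530) from TGF-beta-stimulated HEPG2 CAGA-GFP cells, 500 pg/mL final, 18 h at 37 degrees C in DMEM plus 1% FBS, normalized to unstimulated and DMSO-stimulated controls.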
HepG2 viability: counter-screen for TGF-b inhibitors: cytotoxicity in HepG2 cells; HepG2 CAGA-GFP viability, ATP luminescence, 18 h; AID 588856; Potency, µM (doses to about 46.1 µM), for inactives: top-dose activity change, negative = cytotoxicity, most hits filed as cytotoxic; 410,000 tested, 0.76% active; also: potency is read from the fitted curve at half-maximal effect
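CellTiter-Glo luminescence gave cytotoxicity after 18 hours at 37 degrees C. The cells were HepG2 CAGA-GFP in 1% FBS DMEM, stimulated with 500 pg/mL TGF-beta after compound addition. %Activity was normalised to no-cell wells (complete cell-killing) and DMSO (no toxicity), and curves were fitted and classified.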
TDP1 inh: blocks human tyrosyl-DNA phosphodiesterase 1 | Q9NUW8 | recombinant TDP1, AlphaScreen DNA substrate cleavage | Potency, µM (titrated, usually from 130 µM), for inactives: at the highest dose activity change, negative = inhibition, hits mostly inhibitors | 350,000 tested, 0.28% active; also: potency is read from the fitted curve at half-maximal effect; % is scaled to controls: 0 for no effect and ±100 for the full control effect; nearly all actives have a fitted effect of over 40% in size
Target sequence (Q9NUW8 whole entry, looked up): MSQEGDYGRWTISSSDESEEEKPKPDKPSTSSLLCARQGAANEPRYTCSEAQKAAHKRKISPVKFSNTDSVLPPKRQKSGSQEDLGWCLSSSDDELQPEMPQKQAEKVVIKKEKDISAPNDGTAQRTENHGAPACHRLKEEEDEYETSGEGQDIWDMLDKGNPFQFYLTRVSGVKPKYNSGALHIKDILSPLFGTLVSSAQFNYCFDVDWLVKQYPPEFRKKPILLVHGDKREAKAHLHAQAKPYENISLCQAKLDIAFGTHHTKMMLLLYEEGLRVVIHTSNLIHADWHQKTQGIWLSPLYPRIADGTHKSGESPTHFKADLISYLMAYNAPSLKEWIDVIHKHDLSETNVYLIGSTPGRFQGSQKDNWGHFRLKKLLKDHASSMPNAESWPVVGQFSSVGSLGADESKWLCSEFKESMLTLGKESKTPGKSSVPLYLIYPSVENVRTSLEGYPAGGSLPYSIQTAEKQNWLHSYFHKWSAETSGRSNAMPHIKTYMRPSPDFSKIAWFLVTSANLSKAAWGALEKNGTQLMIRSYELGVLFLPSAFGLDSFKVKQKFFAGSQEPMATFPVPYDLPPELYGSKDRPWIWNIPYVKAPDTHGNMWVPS
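Recombinant human Tdp1 (E. coli-expressed, 1 nM final) preincubated with compounds 15 min at room temperature, then 5'-biotin/3'-phosphotyrosine-FITC DNA substrate (15 nM final) added for 5 min. AlphaScreen beads (10 ug/ml final) added 10 min; cleavage lowers signal.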
TDP1 cell noCPT: qHTS for Inhibitors of human tyrosyl-DNA phosphodiesterase 1 (TDP1): qHTS in cells in absence of CPT. 420,000 tested, 15% active. Potency, µM (titrated, usually from 46.2 µM), inactives show at the top dose activity change, negative = growth inhibition, usual class: inhibitors. DT40 Tdp1-/- hTDP1 cells, no CPT, ATP luminescence, 48 h. AID 686978, 2013; also: potency is read from the fitted curve at half-maximal effect; % is scaled to controls: 0 for no effect and ±100 for the full control effect; nearly all actives have a fitted effect of over 55% in size
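Camptothecin absent (DMSO only). Human TDP1-complemented DT40 knockout cells, 400 cells/well, 37 °C for minimum 48 hr; ATP measured via CellTiter-Glo, 30 min dark incubation, luminescence.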
TDP1 cell CPT: DT40-hTDP1 cell growth loss with CPT. 420,000 tested, 12% active. chicken DT40 Tdp1-/-;hTDP1 cells + 20 nM CPT, ATP luminescence, 48 h. Potency, µM (highest dose often 46.2 µM), for the others: at the highest dose activity change, negative = growth inhibition, hits mostly inhibitors; also: potency is read from the fitted curve at half-maximal effect; % is scaled to controls: 0 for no effect and ±100 for the full control effect; nearly all actives have a fitted effect of over 55% in size
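Chicken DT40 Tdp1-/- cells stably complemented with human TDP1 were seeded at 400 cells/well in medium containing 20 nM camptothecin, exposed to pin-transferred compounds, and grown at 37 °C for at least 48 hr. Viability was read as ATP luminescence.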
IL1B secr inh: inflammasome signaling inhibition, IL-1 beta readout; 360,000 tested, 4.7% active; activity change, % at 57.5 µM; AID 743279; THP-1 LPS/ATP IL-1B secretion, AlphaLISA, 16 h; active compounds read low; in the data active = activity change below about -50%; inconclusive = mostly about -30% to -49%; also: % is scaled to controls: 0 for no effect and ±100 for the full control effect
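THP-1 cells pretreated 1 hr with compounds (up to 57.5 uM final), then stimulated with LPS (250 ng/mL final) plus ATP (1.25 mM final); secreted IL-1B measured by AlphaLISA after 16 hr, decreased signal indicating inhibition.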
* marks the source's active call; other numbers are inactive results; i = inactive; ? = inconclusive; · = no result given; [ ] = another dose, or the depositor's remark. Unless noted, calls follow the shape of the dose curve; as a rule, active = well fitted curve in the direction sought with a large enough effect; inconclusive = small, poorly fitted or top-dose-only effect, or another doubt; inactive = no such curve, though single readings can be large; an effect the other way counts as inactive or inconclusive.

SMILES	TGFb inhibitor	HepG2 viability	TDP1 inh	TDP1 cell noCPT	TDP1 cell CPT	IL1B secr inh
CCn1c(=S)[nH]c2c(=O)n(C)c(=O)n(C)c21	-3.0%	0.0%	·	-23.6%	-2.7%	-12.9
CCCc1ccc2oc(C(=O)NCCc3nc(C(=O)OCC)cs3)c(C)c2c1	0.0%	-24.7%	-4.3%	?	?	i
O=Cc1ccc(N2N=C(c3ccccc3)CC2c2ccccc2)cc1 (stereo unspecified)	?	-43.2%	·	-20.7%	-2.9%	6.6
Nc1nccc(-c2nn(-c3ccc(Cl)cc3)ccc2=O)n1	-14.1%	1.2%	0.0%	-14.9%	-11.1%	3.0
COc1ccc(Cl)cc1NC(=O)CSc1nc2[nH]ncc2c(=O)[nH]1	3.4%	-14.1%	·	?	?	29.6
COc1ccc(C(=O)OC(C)C(=O)NC2CCCc3ccccc32)cc1OC (stereo unspecified)	0.1%	-0.2%	0.3%	-16.0%	-29.7%	-51.5*
CCOCCCn1c(=N)c(C(=O)NCc2cccnc2)cc2c(=O)n3ccccc3nc21	-10.1%	-3.5%	·	-4.3%	-2.8%	·
COc1ccc(-c2ccc(C(C)=O)cc2)cc1C1C2C=CCCC2(C)C(=O)N1Cc1ccccc1 (stereo unspecified)	-33.3%	-2.7%	7.4%	·	·	·
COc1ccc(CCNC(=S)c2ccccc2)cc1OC	-2.0%	-26.7%	·	?	20.6µM*	?
O=C(N/N=C/c1cccc([N+](=O)[O-])c1O)c1cccs1	?	-66.7%	1.9%	1.03µM*	0.731µM*	66.3
Cc1ccccc1CN1CCN(CC2CC2)CC1CCO (stereo unspecified)	13.3%	-1.3%	·	-4.9%	-4.9%	8.9
CCOc1ccc(NC(=O)CN(C)C(=O)C2COc3ccccc3O2)cc1OCC (stereo unspecified)	1.2%	-4.2%	·	-25.9%	4.0%	5.5
COc1ccc(C(CCN2CCCC(C)C2)c2c(OC)cc(OC)c3c(-c4ccccc4)cc(=O)oc23)cc1 (stereo unspecified)	?	-44.4%	9.7%	2.91µM*	3.26µM*	-26.2
Cc1ccc(S(=O)(=O)/N=C(/Nc2ccc(F)cc2F)c2ccc(F)cc2)cc1	-0.8%	-0.3%	2.0%	1.4%	0.1%	5.9
CCc1ccc(OCc2cc(=O)n3cc(C)sc3n2)cc1	-2.0%	-5.5%	3.8%	-1.8%	-2.1%	·
COc1ccc(OCCNC(=O)c2ccccc2OCC(=O)N2CCCCC2)cc1	27.2%	-6.1%	-5.4%[56.1 µM]	18.4µM*	20.6µM*	1.8
Cc1ccc(NC(=O)NC(=O)CSc2nnc(-c3ccc(Cl)cc3Cl)n2N)c(C)c1	-13.0%	-3.6%	1.4%	-14.6%	-1.5%	0.0
CN1CC(=O)NC1=NC(=O)C12CC3CC(CC(C3)C1)C2	-3.7%	-2.6%	0.0%	18.4µM*	?	5.3
C[C@@H]1O[C@@H](OC[C@H]2O[C@@H](Oc3c(-c4ccc(OCCO)c(OCCO)c4)oc4cc(OCCO)cc(O)c4c3=O)[C@H](O)[C@@H](O)[C@@H]2O)[C@H](O)[C@H](O)[C@H]1O	·	·	·	0.3%	-24.7%	·
Cc1nc([N+](=O)[O-])cn1CC(=O)c1ccc2c(c1)OCCCO2	18.9%	11.4%	·	?	-29.6%	·
COc1cc(/C=C2\CCc3c2nc2ccccc2c3C(=O)O)cc(OC)c1OC	-23.1%	-5.1%	·	-17.0%	-4.0%	19.7
CCOc1ccc(/C=C2\SC(N3CCc4ccccc4C3)=NC2=O)cc1	0.0%	-28.3%	5.5%	20.6µM*	29.1µM*	-54.5*
O=C1CN(C(=O)/C=C/c2ccccc2)CCN1	9.4%	4.8%	·	1.9%	1.7%	-5.3
COc1ccc(-c2onc(C)c2-c2ccc(C(=O)OC(C)C)o2)c(O)c1	?	-56.8%	7.2%	16.4µM*	20.6µM*	?
Cc1cc(C)c2ccc(NN)nc2c1O	-27.5%	-4.3%	7.0%	18.4µM*	?	60.9
SMILES	TGFb inhibitor	HepG2 viability	TDP1 inh	TDP1 cell noCPT	TDP1 cell CPT	IL1B secr inh
CCCCC(=O)NC1(C(F)(F)F)C(=O)Nc2c1c(=O)[nH]c(=O)n2-c1ccc(F)cc1 (stereo unspecified)	16.5%	1.7%	11.6%	-1.4%	2.1%	·
COC(=O)c1ccc(Cn2c(SCc3ccc(F)cc3)nc3ccncc32)cc1	?	-22.9%	-1.0%	?	?	·
Clc1ccc(CN2CCC(CNc3ncnc4onc(-c5ccc(Cl)cc5)c34)CC2)cc1	?	-20.2%	-1.3%	23.1µM*	?	·
O=C(NC(c1ccc(-c2ccccc2)cc1)c1cnccn1)C1CCN(Cc2ccc(Oc3ccccc3)cc2)CC1 (stereo unspecified)	?	-61.6%	·	?	?	-52.2*
COc1ccc(-c2cc(C(=O)N3CCN(c4cccc(C)c4C)CC3)c3ccccc3n2)cc1OC	-32.6%	-36.7%	-5.6%[0.505 µM]	13µM*	?	-8.6
COc1ccc(/C=C2\SC(=O)N(CC(=O)NNC(=O)c3ccccc3O)C2=O)cc1	-8.2%	-5.6%	0.0%	-24.0%	8.8%	13.2
CNC(=O)COc1coc(CN2CCN(c3ccc(F)cc3)CC2)cc1=O	5.4%	15.9%	0.8%	25.8%	-2.0%	12.3
O=C(Nc1ccc(-c2ccc3nncn3n2)cc1)c1ccc(Br)o1	12.4%	1.8%	79.4µM*	?	-12.1%	14.1
CCC(C)N(C(=O)CSc1nc(-c2cccs2)nc2ccccc12)C1CCS(=O)(=O)C1 (stereo unspecified)	?	6.0%	·	16.4µM*	?	-82.8*
Cn1c(SCC(=O)Nc2cc(C(C)(C)C)nn2-c2ccccc2)nc2ccccc21	-27.2%	-25.6%	2.7%	11.6µM*	?	5.8
CC(C(=O)NCc1ccccc1)n1ccc2cc(S(=O)(=O)N3CCCC3)ccc21 (stereo unspecified)	-0.7%	-10.0%	2.8%	18.4µM*	?	·
CC(C)Nc1ccc(-c2nc(-c3ccco3)no2)cc1[N+](=O)[O-]	?	-9.3%	8.6%	16.4µM*	?	·
Cc1noc(C)c1S(=O)(=O)N1CCC(C(=O)N2CCN(c3ccccc3Cl)CC2)CC1	-0.5%	-23.7%	-2.3%	20.6µM*	?	-5.6
COc1cc(CN2CCC(C(=O)NC(c3ccc(F)cc3)c3ncccc3C)CC2)cc(OC)c1 (stereo unspecified)	-8.1%	-30.0%	·	?	23.1µM*	-21.5
